This is a sample that favours compounds with a hit; in the whole collection about 7.3% have one here.
HCMV inh: qHTS Assay for inhibitors of the human cytomegalovirus (HCMV) | activity change, negative = inhibition, % at 57.5 µM | HFF cells, HCMV-luciferase reporter, 72 h; active compounds read low | hit rate 4.5% among 410,000; in the data active = activity change below about -60%; inconclusive = no clear call, values can overlap the other calls; inactive = above about -39%
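Two-dose cell screen: HFF monolayers treated with compounds and infected with luciferase-expressing HCMV at 1 PFU/cell, 72 h at 37C, then lysed for luciferase measurement.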
FMDV antiviral: High Throughput Screening for Foot and Mouth Disease Virus Antivirals; Potency, µM (series often up to 57.9 µM), hits mostly inhibitors; hit rate 1.2% among 410,000; FMDV antiviral cell-based qHTS; calls by dose curve; tested in HEK293T cells; also: read-out not given here; nearly all actives have a fitted effect of over 45% in size
HCV inh: qHTS Assay for Inhibitors of Hepatitis C Virus (HCV). hit rate 3.4% among 340,000. Huh7.5.1 HCVcc-Cre infection, luciferase reporter, 44 h. Potency, µM (highest dose often 41.8 µM), hits mostly inhibitors
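Infectious HCVcc-Cre (~0.5 moi) was added to cells just after compound, with cells seeded 4 h earlier at 1,000 per well. Luciferase activity after 44 h culture reported infection; substrate was incubated 15 min at room temperature before reading.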
AmpC no deterg: qHTS Inhibitors of AmpC Beta-Lactamase (assay without detergent); P00811; AmpC nitrocefin hydrolysis, absorbance 480 nm, 0.0001% Triton; Potency, µM (highest dose often 57.1 µM), most hits filed as inhibitors; hit rate 0.52% among 330,000; also: nearly all actives have a fitted effect of over 20% in size
Target sequence (P00811 whole entry, looked up): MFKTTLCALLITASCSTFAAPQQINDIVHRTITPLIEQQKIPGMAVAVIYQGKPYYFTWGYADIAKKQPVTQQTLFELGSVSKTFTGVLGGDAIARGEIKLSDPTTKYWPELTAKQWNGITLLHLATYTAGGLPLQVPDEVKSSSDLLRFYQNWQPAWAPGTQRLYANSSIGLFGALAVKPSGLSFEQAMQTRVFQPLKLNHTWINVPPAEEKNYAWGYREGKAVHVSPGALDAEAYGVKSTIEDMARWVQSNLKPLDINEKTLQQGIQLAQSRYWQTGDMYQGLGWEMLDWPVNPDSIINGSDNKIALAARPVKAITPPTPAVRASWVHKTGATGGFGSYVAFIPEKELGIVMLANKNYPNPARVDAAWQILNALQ
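AmpC (5.3 nM in the dispensed reagent) in 20 mM phosphate pH 7.0 with 0.01% (detergent screen) or 0.0001% Triton X-100 was preincubated with compounds for 15 min at room temperature. Nitrocefin was then added from an 800 uM solution, and hydrolysis was followed at 480 nm.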
AmpC detergent: qHTS Inhibitors of AmpC Beta-Lactamase (assay with detergent); Potency, µM (highest dose often 114 µM), usual class: inhibitors; AmpC hydrolysis of nitrocefin, absorbance 480 nm, 0.01% Triton; hit rate 0.041% among 370,000; AID 485294, 2010; P00811; also: nearly all actives have a fitted effect of over 25% in size
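20 mM phosphate pH 7.0 + 0.01% (detergent screen) or 0.0001% Triton X-100; 5.3 nM AmpC reagent; cpd preinc 15 min RT; nitrocefin (800 uM stock) to start; A480 q20 s × 4 min; Activity was normalised to no-enzyme and no-compound control wells.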
Of the large screens only hits and unclear results are named; the others gave an inactive call. Unless noted, calls follow the shape of the dose curve; as a rule, active = well fitted curve in the direction sought with a large enough effect; inconclusive = small, poorly fitted or top-dose-only effect, or another doubt; inactive = no such curve, though single readings can be large; an effect the other way counts as inactive or inconclusive.

COc1ccc(-c2cnc(SCC(=O)Nc3ccc4c(c3)OCO4)n2Cc2ccco2)cc1	FMDV antiviral inconclusive, HCV inh 14µM
O=C(Cc1ccccc1)N1CCCC(c2nc(-c3ccc(S(=O)(=O)N4CCCC4)cc3)no2)C1 (centres undefined)	HCV inh inconclusive (no result: FMDV antiviral)
Cc1[nH]c2ccccc2c1C1=CCNCC1	HCV inh 11µM
O=C1CC(c2ccc(OCCCCCOc3ccc(C4CC(=O)NC4=O)cc3)cc2)C(=O)N1 (centres undefined)	FMDV antiviral 28µM, HCV inh inconclusive
CC(=O)Nc1ccc(NC(=O)c2ccc(C)c(S(=O)(=O)Nc3cccc(C)c3)c2)cc1	HCV inh 13µM
COC(=O)c1c(-c2cccc3ccccc23)csc1NC(=O)Cc1ccc(OC)c(OC)c1	HCMV inh inconclusive, FMDV antiviral inconclusive, HCV inh 5.6µM
COC(=O)c1cnn(-c2ccc(F)cc2F)c1/C=N/NC(N)=S	FMDV antiviral inconclusive, HCV inh 10µM
COc1ccccc1C(=O)NCC(=O)N/N=C/c1cc(Br)ccc1OCc1ccccc1	HCMV inh inconclusive, FMDV antiviral inconclusive, HCV inh 10µM, AmpC no deterg 25µM
COc1ccc(S(=O)(=O)NCCc2c[nH]c3ccc(Cl)cc23)cc1	none
O=C(COc1ccc(Br)cc1Cl)NC1CCN(Cc2ccccc2)CC1	HCV inh 11µM
COc1ccccc1/C=C/c1nc(C#N)c(NCC(C)C)o1	HCMV inh -70 (no result: HCV inh, AmpC no deterg)
O=C1C(n2ccc3ccccc32)c2cccc(F)c2N1Cc1ccc(C(F)(F)F)cc1 (centres undefined)	none (no result: FMDV antiviral, HCV inh, AmpC no deterg, AmpC detergent)
Cc1ccc(NC(=O)CCCn2c(=S)[nH]c3ccsc3c2=O)cc1C	none
Cc1cnc(SCC2CCCO2)nc1C1CCCN(Cc2nc(-c3ccccc3)cs2)C1 (centres undefined)	none (no result: HCMV inh, HCV inh, AmpC no deterg, AmpC detergent)
Nc1cc(S(=O)(=O)c2ccc(N3CCCCC3)c(N)c2)ccc1N1CCCCC1	HCMV inh inconclusive (no result: HCV inh, AmpC no deterg, AmpC detergent)
C=CCSc1nnc(C2CCCN(Cc3ccccc3O)C2)n1C (centres undefined)	none (no result: HCMV inh, HCV inh, AmpC no deterg, AmpC detergent)
O=C(Nc1ccc(Br)c(Cl)c1)C1CC1	HCMV inh -62, HCV inh inconclusive, AmpC no deterg 2.2µM
COc1ccc(CNC(=O)C2CCN(S(=O)(=O)N3CCCC3)CC2)cc1	HCMV inh active
COc1ccc(CCC(=O)NCc2ccc3c(c2)CCN3C(=O)c2ccccc2)cc1	none (no result: HCV inh, AmpC no deterg)
CC1(C)CC2(C)OC2C2(C1)N=NC(=Nc1ccccc1)O2 (centres undefined)	none (no result: HCMV inh, HCV inh, AmpC no deterg, AmpC detergent)
CCCOc1c(OC)cccc1C1CC(=O)Nc2cc3c(cc21)OCCO3 (centres undefined)	HCV inh inconclusive
COc1ccc(C(C)NC(=O)CC23CC4CC(CC(C4)C2)C3)cc1 (centres undefined)	none
CC(=O)c1ccc(N2CCN(c3ccnc4cc(Cl)ccc34)CC2)cc1	HCMV inh inconclusive, FMDV antiviral inconclusive, HCV inh inconclusive
OCc1nc2ccccc2n1CCCCOc1ccccc1	none (no result: AmpC no deterg, AmpC detergent)
OC[C@@H]1CN(Cc2ccc(-c3ccccc3)cc2)C[C@H](n2cnc3c(NCc4ccc(F)cc4)ncnc32)O1	HCMV inh -85, FMDV antiviral 28µM (no result: HCV inh, AmpC no deterg, AmpC detergent)
Cc1ccc(C)c(NC(=O)CSc2ccc(-c3cccs3)nn2)c1	HCV inh inconclusive
O=C(NCc1cccnc1)c1ccc(COc2ccc(Cl)cc2)cc1	HCMV inh -86, HCV inh inconclusive
Cc1ccc(-c2nnc(SCC(=O)Nc3ccccc3F)o2)cc1	HCMV inh -94.9, AmpC detergent inconclusive
O=S(=O)(Nc1ccc(C(O)(C(F)(F)F)C(F)(F)F)cc1)c1ccc(Cl)c2nonc12	FMDV antiviral 35µM (no result: HCMV inh, HCV inh, AmpC no deterg, AmpC detergent)
O=C(c1cc2cc(F)ccc2[nH]1)N1CCN(Cc2ccc3c(c2)OCO3)CC1	HCV inh inconclusive
O=C(Nc1nncs1)C1CCCC1	none (no result: AmpC no deterg, AmpC detergent)
CCCOc1c(OC)cccc1C1CC(=O)Nc2cc3c(cc21)OCO3 (centres undefined)	FMDV antiviral inconclusive, HCV inh 11.2µM
CCC(C)C(NC(N)=O)C(=O)Nc1ccc(S(=O)(=O)Nc2ccc(OC)cc2)cc1 (centres undefined)	HCMV inh -102
CN(C(=O)c1cccc(NC(=O)Cc2ccc(NC(=O)C3CCCN(C(=O)C4CCC4)C3)cc2)c1)C1CC1 (centres undefined)	HCV inh inconclusive (no result: AmpC no deterg, AmpC detergent)
Cc1cccc(CNc2ccc(C(CC(N)=O)NC(=O)c3ccccc3)cc2[N+](=O)[O-])c1 (centres undefined)	HCV inh inconclusive
O=C(c1ccncc1)N1CCN(S(=O)(=O)c2cccc(Cl)c2)CC1	none
CN(c1ccccc1)c1nc(N)c([N+](=O)[O-])c(Nc2ccccc2F)n1	HCV inh 5.6µM
O=C(O)CCn1cc(C(=O)O)c(-c2ccccc2)n1	none
Cc1cccnc1Nc1nc(-c2ccc(O)cc2)cs1	HCV inh 10µM, AmpC detergent inconclusive (no result: FMDV antiviral)
COc1ccc(C(=O)OCC(=O)NC(C)CCc2ccccc2)cc1 (centres undefined)	none
CC(C)C(=O)Nc1cccc(NC(=O)c2cccc([N+](=O)[O-])c2)c1	none
O=C(c1ccc2c(c1)OCCO2)C1CCN(C(=O)c2ccc(F)c(F)c2)CC1	HCMV inh -68, HCV inh inconclusive
Cc1c(CC(=O)NCCc2ccccc2)c(=O)oc2c(C)c3occ(C(C)(C)C)c3cc12	HCMV inh inconclusive (no result: HCV inh, AmpC no deterg)
COc1ccc(N(C(C)C(=O)N2CCCC2)S(C)(=O)=O)cc1 (centres undefined)	AmpC detergent inconclusive
CN1CC2=Cc3ccccc3OC23Oc2ccccc2C=C3C1	HCMV inh -80, FMDV antiviral inconclusive
Cc1ccc(Nc2nnc(-c3ccc(N4CCOCC4)c([N+](=O)[O-])c3)c3ccccc23)cc1	HCMV inh -89, HCV inh 25µM, AmpC detergent inconclusive
Cn1c(NC2CCCCC2)cc(=O)n(C)c1=O	AmpC detergent inconclusive
